# Efflux pump mplx – inhibitors of Candida antifungal efflux pumps expressed in yeast | S. cerevisiae Candida pump triplex, Nile Red efflux | inhibition, % at 10 µM | AID 485275 | 0.44% of 330,000 active;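 active = plate passing quality check with inhibition over a set limit, or well fluorescence over plate mean plus 4 SD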;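 also: Nile Red retained in pooled yeast measured as flow cytometry median fluorescence; 0% = buffer negative control and 100% = Enniatin B positive control; higher means more Nile Red kept so more efflux inhibition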
# Bfl-1 A1 inh – inhibitors of the anti-apoptotic protein A1, read as caspase activation | AID 2462 | caspase activation, % (test concentration not listed) | MEF A1-2A-BIM cells, Caspase-Glo 3/7 luminescence, 3 h; percent of clofoctol response, vehicle zero | 0.066% of 330,000 active;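 active = over half of replicate activation scores above 10%, or exactly half above 10 with the replicate mean above 10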
# VLA-4 inh – inhibition in a human VLA-4 binding assay; 0.2% of 330,000 active; P13612; inhibition, % (about 7 µM as worked out from the volumes in the protocol); VLA-4 expressing cells, ligand binding flow cytometry; in the data active = inhibition above about 50%
# ALR inh – inhibitors of human sulfhydryl oxidase ALR; inhibition, % (test concentration not listed); AID 485317; P55789; 3.8% of 290,000 active; purified ALR, DTT oxidation, H2O2 HRP-luminol luminescence;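 active = mean replicate inhibition above about 79%, with every replicate also reaching it, limit read from the data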
# AHR activator – activators of human aryl hydrocarbon receptor; AHR-responsive luciferase reporter cells, luminescence; activation, % at 5 µM; 2.5% of 320,000 active; in the data active = activation above about 47%;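 also: 0% = vehicle wells and 100% = reference agonist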
# SUMO Mot1 rescue – blocks SUMOylation pathway, rescuing yeast Mot1-301 growth; AID 2716; 1% of 320,000 active; S. cerevisiae Mot1-301 growth rescue, ATP luminescence, 38.5C; percent above DMSO median, 100 means doubled; growth rescue, % at 18.8 µM;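 active = every valid replicate shows activation above 250% relative to neutral control wells; inactive = the rest, any valid replicate at or below 250%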;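 also: OY570 slx delta 5 strain wells were the positive control but not used for scaling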
# Active calls of the source: *; ? = inconclusive; nt = no result given. In the library only some 7.2% were active in any assay of this set; here they are far more common.
SMILES,Efflux pump mplx,Bfl-1 A1 inh,VLA-4 inh,ALR inh,AHR activator,SUMO Mot1 rescue
Cc1cc(NC(=O)CSc2nc3ccccc3c(=O)n2CCCC(=O)NCc2ccco2)n[nH]1,0,0,-10,-2,-3,102
COc1cc(SC)ccc1C(=O)N1CCN(c2ccc(O)cc2)CC1,0,0,-5,99*,-1,48
O=C(CCS(=O)(=O)c1ccccc1)Nc1nc(-c2ccccn2)cs1,0,0,-10,-2,54*,3
CCc1ccc(Nc2nnc(SCC(=O)Nc3sccc3C(N)=O)s2)cc1,0,-1,10,3,60*,9
CC1CCC(NC(=O)Cn2ncc3ccccc32)CC1 (stereo not drawn),0,0,41,-1,5,-19
O=C(NCc1cccnc1)c1cccs1,0,-1,-1,nt,1,6
O=C(NCc1cc(F)ccc1F)C1CCC(=O)N(C2CCCCCC2)C1 (stereo not drawn),0,0,-2,4,5,95
Cc1ccc(-c2nnc3c4ccccc4c(C)nn23)cc1S(=O)(=O)N1CCN(C)CC1,0,-1,8,nt,8,-7
CC(=O)Nc1ccc(SCC(=O)Nc2cc(C(C)(C)C)nn2-c2ccccc2)cc1,0,0,34,89*,2,9
CCOC(=O)C1CCN(C(=O)CSCc2nc(-c3ccc(OCC)cc3)oc2C)CC1,0,0,4,99*,-3,-17
Cc1cc(-c2cc(C(=O)NCc3ccccc3)on2)nc(NC2CCCC2)n1,0,1,-25,0,3,14
COc1ccc(NC(=O)c2cccs2)cc1NC(=O)c1ccco1,0,0,0,-4,11,7
Cc1ccccc1C(=O)Nc1ccnn1C1CCN(Cc2ccncc2)CC1,0,-1,1,-11,1,11
CCOc1ccc(S(=O)(=O)NCC(=O)NC2CCCCC2)cc1,0,0,10,91*,0,-13
Cc1c(/C=N/NC(=O)c2cccnc2)c2ccccn2c1C(=O)c1ccc(F)cc1,0,0,-3,12,73*,4
Cc1ccc(-c2nc(CSCC(=O)NCCN3CCN(Cc4ccccc4)CC3)c(C)o2)cc1,0,?,14,99*,-5,-24
COc1cccc(-c2cc(C(F)(F)F)n3nc(N)nc3n2)c1,0,0,10,95*,68*,543
CC1(NS(=O)(=O)c2ccc(Cl)s2)CCS(=O)(=O)C1 (stereo not drawn),0,1,-13,1,1,-6
Brc1ccc2[nH]c3c(N4CCc5ccccc5C4)ncnc3c2c1,0,1,4,nt,51*,344*
CN(C)c1ccc(NC(=O)C[n+]2ccccc2)cc1,0,1,-91,99*,2,4
Cc1cc(C)nc(SCC(=O)Nc2cc(C)on2)n1,0,0,10,-14,-2,17
CN(C(=S)NC(=O)c1ccccc1Br)C1CCCCC1,0,0,0,99*,3,-6
Cc1nnsc1C(=O)N1CCC(C(=O)c2ccccc2)CC1,0,0,-1,-4,1,-20
COc1ccccc1C(=O)NCCC(=O)N(C)CC(=O)Nc1ccc(Cl)cc1,0,1,2,-3,3,-12
COc1ccc(S(=O)(=O)n2nc(OC(C)=O)cc2N)cc1,nt,1,nt,98*,2,2
SMILES,Efflux pump mplx,Bfl-1 A1 inh,VLA-4 inh,ALR inh,AHR activator,SUMO Mot1 rescue
NNC(=O)c1cc2c(s1)-c1cc(Cl)ccc1SC2,0,-1,-87,-17,64*,16
O=C(NNC(=O)C12CC3CC(CC(C3)C1)C2)c1csc(N2CCOCC2)n1,0,0,4,-2,-1,-20
C/C(=N\Nc1nc2ccccc2[nH]1)c1ccc(Cl)s1,0,1,14,99*,73*,44
COc1ccc(NC(=O)CSCC(=O)NC2(C)CCS(=O)(=O)C2)cc1 (stereo not drawn),0,1,0,-9,3,-6
CCOc1cc(/C=N/O)ccc1OCc1ccc([N+](=O)[O-])cc1,0,0,11,5,78*,19
O=C(CNC(=O)c1ccc([N+](=O)[O-])cc1)c1ccccc1,1,1,-4,0,-5,-2
CCOC(=O)c1c(C)[nH]c(C(=O)COC(=O)Cn2cc(C(F)(F)F)ccc2=O)c1C,0,-1,12,nt,1,8
Cc1[nH]c(SCC(=O)c2c(N)n(C)c(=O)n(C)c2=O)nc1Cc1ccccc1,0,-1,0,6,-1,6
O=[N+]([O-])c1cc(S(=O)(=O)N2CCCCCC2)ccc1F,0,0,45,97*,-1,577*
COc1ccc(C)cc1NC(=O)Nc1ccc2c(c1)CCC2,0,0,4,-12,77*,-7
Cc1cccc(C)c1NC(=O)CCCn1nc(C)c2c(C)n(-c3ccccc3)nc2c1=O,0,0,3,6,1,-23
CCCN1C(=O)/C(=C/c2ccc(OCc3ccc(C(=O)O)cc3)c(OC)c2)NC1=S,0,2,-4,92*,2,-16
COc1ccc(Cl)cc1-c1n[nH]c(=S)n1C,0,-1,0,89*,-3,-19
Cc1ccc2nc(-c3ccc(SCC(=O)Nc4nc(C)cs4)nc3)[nH]c2c1,0,-4,15,15,67*,4
O=c1oc2ccccc2cc1-c1ccc(O)cc1,1,-2,19,95*,-2,1
Cn1ncc2c(Nc3ccc(Cl)c(Cl)c3)ncnc21,0,0,6,nt,5,7
Cc1ccccc1-c1cc(C(=O)NCc2ccc(OC(F)(F)F)cc2)n(CC2CC(c3cccnc3)=NO2)n1 (stereo not drawn),0,1,2,1,-1,-4
Cc1nc(NC(=O)c2ccccc2)nc2cc3c(cc12)OCO3,1,-1,8,45,25,1
COc1cccc(Sc2cc(N3CCOCC3)nc(-c3ccccc3)n2)c1,0,0,8,-18,11,105
Cc1ccc(C(=O)Nc2cccc(C(=O)N/N=C/c3ccc(O)cc3)c2)cc1,0,0,-3,nt,56*,-2
CC1CN(c2ccccc2)NC1=O (stereo not drawn),0,0,21,99*,4,-5

# Assay outcomes: PubChem, several laboratories
